# “And” between values parts separate entries of the source, which are not always exact repeats. Equal values may be shown once. The full ranking holds about 2,900 compounds; the median of “NF-kB SEAP reporter activity, fold change vs agonist alone” is about 0.99, and the highest 2% start at about 2.6. Many of the other results were omitted from the sample, so the highest values are more common in it than they were.
# How the values were obtained:
# [1] = test system: RAW-Dual; experiment: NF-kB SEAP reporter activity, fold change vs agonist alone; cytotoxicity flag (confluency mask): not cytotoxic; higher = enhanced NF-kB activity
# Outline: (§1)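 After 50 nL of library stock was delivered by pin tool to RAW-Dual macrophages (50,000 cells/well, DMEM, 384-well plates), a PRR agonist was added 1 h later and the plates were kept at 37 °C, 5% CO2. Twenty hours later, IRF was read from supernatant by QuantiLuc luminescence and NF-κB by QuantiBlue absorbance at 620 nm. Reporter activity is stated as fold change over agonist-alone wells. Wells with IncuCyte confluency under 70% of agonist controls in both mask sets were counted as cytotoxic.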
# [2] = test system: RAW-Dual; experiment: NF-kB SEAP reporter activity, fold change vs agonist alone; higher = enhanced NF-kB activity
# Outline: as §1
# [3] = test system: RAW-Dual; experiment: NF-kB SEAP reporter activity, fold change vs agonist alone; cytotoxicity flag (confluency mask): cytotoxic (confluency <70% of control); higher = enhanced NF-kB activity
# Outline: as §1
# [4] = agonist: ODN 1826 (TLR9) 0.5 ug/mL
# [5] = agonist: Pam2CSK4 (TLR2/6) 0.1 ug/mL
# [6] = agonist: Pam3CSK4 (TLR2/1) 0.1 ug/mL
# [7] = library stock concentration (final ~1000-fold dilution): 10 mM, cytotoxicity flag (confluency mask): not cytotoxic, agonist: Imiquimod (TLR7) […]
# [8] = library stock concentration (final ~1000-fold dilution): 10 mM, cytotoxicity flag (confluency mask): not cytotoxic, agonist: MPLA (TLR4) […]
structure (smiles),measurement,setting,value
Fc1ccc(CNc2ncnc3ccc(F)cc23)cc1 (library stock concentration (final ~1000-fold dilution): 10 mM),NF-kB SEAP reporter activity,[1]; agonist: LPS (TLR4) 0.1 ug/mL,2.47
same,NF-kB SEAP reporter activity,[1]; [4],1.19
same,NF-kB SEAP reporter activity,[1]; [5],1.06
same,NF-kB SEAP reporter activity,[1]; [6],1.25
COc1cc2c(cc1Cc1cccc(Cl)c1F)c(=O)c(C(=O)O)cn2C(CO)C(C)C (stereo unspecified),NF-kB SEAP reporter activity,[2]; [7],1.06
same,NF-kB SEAP reporter activity,[2]; [8],1.17
COc1cc2c(cc1Cc1cccc(Cl)c1F)c(=O)c(C(=O)O)cn2C(CO)C(C)C (stereo unspecified) (library stock concentration (final ~1000-fold dilution): 10 mM),NF-kB SEAP reporter activity,[1]; agonist: LPS (TLR4) 0.1 ug/mL,1.45
same,NF-kB SEAP reporter activity,[1]; [4],1.08
same,NF-kB SEAP reporter activity,[1]; [5],0.664
same,NF-kB SEAP reporter activity,[1]; [6],0.625
O=C1c2ccc(O)cc2C(=O)c2ccc(O)cc21,NF-kB SEAP reporter activity,[2]; [8],1.26
O=C1c2ccc(O)cc2C(=O)c2ccc(O)cc21 (library stock concentration (final ~1000-fold dilution): 10 mM),NF-kB SEAP reporter activity,[1]; agonist: LPS (TLR4) 0.1 ug/mL,1.38
same,NF-kB SEAP reporter activity,[1]; [4],1.04
same,NF-kB SEAP reporter activity,[1]; [5],1.32
same,NF-kB SEAP reporter activity,[1]; [6],1.16
Nc1nc(F)nc2c1ncn2C1OC(COP(=O)(O)O)C(O)C1O (stereo unspecified),NF-kB SEAP reporter activity,[2]; [7],0.903
same,NF-kB SEAP reporter activity,[2]; [8],1.03
Nc1nc(F)nc2c1ncn2C1OC(COP(=O)(O)O)C(O)C1O (stereo unspecified) (library stock concentration (final ~1000-fold dilution): 10 mM),NF-kB SEAP reporter activity,[1]; agonist: LPS (TLR4) 0.1 ug/mL,1.14
same,NF-kB SEAP reporter activity,[1]; [4],1.01
same,NF-kB SEAP reporter activity,[1]; [5],1
same,NF-kB SEAP reporter activity,[1]; [6],1.15
O=C(c1ccccc1)c1ccc2nc(NC(=O)c3csc(C4CCN(c5ncnc6ccsc56)CC4)n3)[nH]c2c1 (library stock concentration (final ~1000-fold dilution): 10 mM),NF-kB SEAP reporter activity,[1]; agonist: LPS (TLR4) 0.1 ug/mL,2.75 and 2.17
same,NF-kB SEAP reporter activity,[1]; [4],1.57 and 1.25
same,NF-kB SEAP reporter activity,[1]; [5],0.384 and 0.435
same,NF-kB SEAP reporter activity,[1]; [6],0.694 and 0.75
CNC(C)C(=O)NC(C(=O)N1CCCC1C(=O)NC1c2ccccc2CC1OCC#CC#CCOC1Cc2ccccc2C1NC(=O)C1CCCN1C(=O)C(NC(=O)C(C)NC)C1CCCCC1)C1CCCCC1 (stereo unspecified) (library stock concentration (final ~1000-fold dilution): 10 mM water),NF-kB SEAP reporter activity,[3]; agonist: LPS (TLR4) 0.1 ug/mL,0.764
same,NF-kB SEAP reporter activity,[3]; [4],1.11
same,NF-kB SEAP reporter activity,[3]; [5],0.798
same,NF-kB SEAP reporter activity,[3]; [6],0.718
CNC(C)C(=O)NC(C(=O)N1CCCC1C(=O)NC1c2ccccc2CC1OCC#CC#CCOC1Cc2ccccc2C1NC(=O)C1CCCN1C(=O)C(NC(=O)C(C)NC)C1CCCCC1)C1CCCCC1 (stereo unspecified),NF-kB SEAP reporter activity,"[2]; library stock concentration (final ~1000-fold dilution): 10 mM water, cytotoxicity flag (confluency mask): cytotoxic (confluency <70% of control), agonist: Imiquimod (TLR7) […]",0.836
same,NF-kB SEAP reporter activity,"[2]; library stock concentration (final ~1000-fold dilution): 10 mM water, cytotoxicity flag (confluency mask): cytotoxic (confluency <70% of control), agonist: MPLA (TLR4) […]",0.786
CC1(F)C(O)C(CO)OC1n1ccc(=O)[nH]c1=O (stereo unspecified) (library stock concentration (final ~1000-fold dilution): 10 mM),NF-kB SEAP reporter activity,[1]; agonist: LPS (TLR4) 0.1 ug/mL,1.26
same,NF-kB SEAP reporter activity,[1]; [4],0.945
same,NF-kB SEAP reporter activity,[1]; [5],0.82
same,NF-kB SEAP reporter activity,[1]; [6],0.78
CC1(F)C(O)C(CO)OC1n1ccc(=O)[nH]c1=O (stereo unspecified),NF-kB SEAP reporter activity,[2]; [8],1.02
